Coupling enz = coupling enzyme interference in Giardia aldolase counter-screen | coupling enzyme system counterscreen, AmpLite Red fluorescence | 290,000 tested, 0.67% active | activity change, negative = inhibition, % at 58.2 µM, hits read low; in the data active means activity change below about -30%
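Counterscreen of the coupled detection system alone, without aldolase: glyceraldehyde-3-phosphate coupling enzymes plus AmpLite Red readout. Compounds at 57.5 uM final, 10 min RT preincubation, 20 min RT reaction, fluorescence 525/598 nm.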
Tau fibril FP = inhibitors of human tau fibril formation; P10636; K18 P301L tau heparin fibrillization, Alexa594 FP, 6 h; Potency, µM (top dose mostly 57.7 µM), for inactives: top-dose activity, negative = inhibition, hits mostly inhibitors; 280,000 tested, 0.39% active; AID 1468; further: potency means the concentration at half of the fitted maximal effect; nearly all actives have a fitted effect of over 55% in size
Target sequence (P10636 561-689 P618L limits assumed): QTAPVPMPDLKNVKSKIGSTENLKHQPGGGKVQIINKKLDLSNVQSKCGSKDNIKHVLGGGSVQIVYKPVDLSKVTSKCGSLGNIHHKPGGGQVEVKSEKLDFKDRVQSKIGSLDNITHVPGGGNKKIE
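Human K18 P301L fragment (15 uM unlabeled plus 0.24 uM Alexa 594-labeled) in 100 mM sodium acetate pH 7 with compound, aggregation induced by 20 uM heparin for 6 hr at 37 C. ThT (30 uM) added for 1 hr, then Alexa 594 FP read.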
Tau ThT inhib = blocks human tau fibril formation measured by thioflavin T | P10636 | recombinant tau K18 P301L, heparin-induced fibrillization, ThT fluorescence | Potency, µM (titrated, usually from 57.4 µM), inactives show at the top dose activity, negative = inhibition, usual class: inhibitors | 270,000 tested, 2.1% active | AID 1460; further: potency means the concentration at half of the fitted maximal effect; nearly all actives have a fitted effect of over 55% in size
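Tau K18 P301L fragment (15 uM unlabeled plus 0.24 uM Alexa 594-labeled) in 100 mM sodium acetate pH 7 with compound, fibrillization induced by 20 uM heparin for 6 hr at 37 C. Thioflavin T (30 uM) added, fluorescence read after 1 hr (ex 450, em 510 nm).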
Sfp PPTase inh = Sfp phosphopantetheinyl transferase inhibition. AID 1490. Q9F4F7. Potency, µM, for inactives: largest response in the series, negative = inhibition, actives largely listed as inhibitors. Biochemical Sfp PPTase activity, qHTS. 310,000 tested, 3.5% active;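 further: the enzyme is Sfp with the accession as filed and its product quenches rhodamine fluorescence; potency means the concentration at half of the fitted maximal effect; 0% = enzyme reaction without inhibitor and -100% = no enzyme wells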
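Fluorescence-quenching assay: 15 nM Sfp-PPTase preincubated 15 min at room temperature with compound, then 5 uM rhodamine-CoA and 12.5 uM BHQ-2-labelled YbbR peptide added. Fluorescence (ex 525/em 598 nm) read at start and after 30 min; difference gives rate.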
G9a inh = blocks human histone lysine methyltransferase G9a; Q96KQ7; G9a H3K9 monomethylation, AlphaScreen, 2 h; Potency, µM (titrated, usually from 102 µM), without a hit: top-dose activity, negative = inhibition, actives largely listed as inhibitors; 350,000 tested, 8.8% active; further: potency means the concentration at half of the fitted maximal effect; nearly all actives have a fitted effect of over 75% in size
Target sequence (Q96KQ7 913-1193 limits assumed): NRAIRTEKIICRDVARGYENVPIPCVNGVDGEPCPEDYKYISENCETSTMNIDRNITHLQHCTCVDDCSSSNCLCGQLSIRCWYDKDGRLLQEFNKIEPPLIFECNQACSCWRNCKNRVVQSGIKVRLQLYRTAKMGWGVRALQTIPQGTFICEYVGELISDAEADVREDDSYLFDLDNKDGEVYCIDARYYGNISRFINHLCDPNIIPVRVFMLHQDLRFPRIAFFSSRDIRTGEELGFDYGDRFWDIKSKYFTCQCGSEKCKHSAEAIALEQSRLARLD
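AlphaScreen read-out: biotin-H3K9 peptide (500 nM) methylation by 20 nM enzyme with 20 uM SAM, 2 h at room temperature after 15 min compound preincubation; anti-monomethyl H3K9 antibody plus donor/acceptor beads, 10 min dark.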
Tau fluor counter = counter-screen for tau fibril formation inhibitors. tau K18 P301L Alexa594 fluorescence, heparin fibrillization. Potency, µM (highest dose often 57.7 µM), inactives show at the top dose activity change, negative = decrease. 280,000 tested, 0.93% active. AID 1463; further: potency means the concentration at half of the fitted maximal effect; nearly all actives have a fitted effect of over 55% in size
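Human tau K18 P301L (15 uM unlabeled, 0.24 uM Alexa 594-labeled) in 100 mM sodium acetate pH 7 with 20 uM heparin, 6 hr at 37 C. ThT 30 uM added, 1 hr ambient; Alexa 594 FP and total fluorescence read at 555/632 nm.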
Sfp inh conf = Sfp phosphopantetheinyl transferase inhibition, confirmation | shares compounds with Sfp PPTase inh | Sfp PPTase enzymatic assay, qHTS titration | Potency, µM (titrated, usually from 114 µM), inactives show top-dose activity change, negative = inhibition, usual class: inhibitors | 380 tested, 79% active | AID 2701;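 further: potency means the concentration at half of the fitted maximal effect; plate controls were uninhibited Sfp reaction for no effect and no enzyme control for full effect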
Target sequence (Q9F4F7 whole entry, looked up): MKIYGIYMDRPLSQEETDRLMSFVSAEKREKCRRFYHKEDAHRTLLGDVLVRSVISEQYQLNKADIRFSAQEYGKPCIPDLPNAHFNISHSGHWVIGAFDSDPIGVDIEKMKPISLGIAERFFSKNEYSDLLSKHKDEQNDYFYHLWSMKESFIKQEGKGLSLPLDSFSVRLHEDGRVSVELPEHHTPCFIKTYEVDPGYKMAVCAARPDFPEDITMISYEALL
Sfp PPTase gel = Blocks Sfp PPTase activity, gel read-out; shares compounds with Sfp PPTase inh; purified Sfp, gel-based phosphopantetheinylation read-out; Potency, µM, usual class: inhibitors; 210 tested, 20% active;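 active means potency below 100 µM; inconclusive means dose-dependent response but potency above 100 µM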;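 further: band intensities scaled against SCH202676 control wells before curve fitting; potency is an IC50 for inhibitors of Sfp transfer activity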
An asterisk follows results filed as active; i = inactive; ? = inconclusive; · = no result given; ! = repeats disagree; [ ] = dose if it differs, or a comment. A selection: hits, their analogues and other compounds. The true share with any hit is near 11%. Unless noted, the call rests on the fitted dose curve; in most records, active means well fitted curve in the direction sought with a large enough effect; inconclusive means small, poorly fitted or top-dose-only effect, or another doubt; inactive means no such curve, though single readings can be large; an effect the other way counts as inactive or inconclusive. Unless noted, on the % scale 0 is the no-effect control and ±100 the full control effect.

SMILES | Coupling enz | Tau fibril FP | Tau ThT inhib | Sfp PPTase inh | G9a inh | Tau fluor counter | Sfp inh conf | Sfp PPTase gel
N#C/C(=C/c1ccc(N2CCCCCC2)o1)c1ccc(Cl)cc1 | -20 | ? | 25µM* | 5µM* | 7.9µM* | ? | 19µM* | ·
CCOc1ccccc1-n1nnnc1SC(C)C(=O)OC (stereo not drawn) | 2 | -2% | -6% | 18% | 1% | -5% | · | ·
CCc1ccc(OCc2cc(=O)n3cc(C)sc3n2)cc1 | · | 5% | ? | · | 21%[59 µM] | 0% | · | ·
Cc1ccc(/C=C/C(=O)NCCc2ccccc2)o1 | 5 | · | · | 7.9µM* | 8.9µM* | · | 19µM* | ·
c1ccc(-c2nnc(CN3CCCc4ccccc43)o2)cc1 | -21 | -1% | -13% | 14µM* | ? | -8% | 47µM* | ?
CC(C)c1ccc(/C=N/NC(=O)c2ccccn2)cc1 | 0 | 4% | -10% | ? | · | -3% | · | ·
O=C(O)Cn1ncc2c1-c1ccoc1CC2 | -38* | ? | ? | 45µM* | 11µM* | -14% | ? | ·
O=C(O)COCc1nc2ccccc2s1 | 3 | -7% | · | 25µM* | 50µM* | 8% | -13% | ?
Cn1cc(S(=O)(=O)N2CCCCCC2)cc1C(=O)NCc1ccccc1Cl | · | -5% | 1% | · | -5%[59 µM] | -15% | · | ·
CCN1C(=O)/C(=C\c2ccc(-c3cccc(C(=O)OC)c3)o2)SC1=Nc1ccc(C(=O)O)cc1 | 11 | · | · | -28% | · | · | · | ·
O=C(CSc1nc2cc([N+](=O)[O-])ccc2n1-c1ccccc1)NCc1ccc2c(c1)OCO2 | 5 | 2% | 0% | 1µM* | ? | -3% | 15µM* | ·
COc1ccccc1C(=O)Nc1ccnn1C1CCN(CCC(C)c2ccc(C)o2)CC1 (stereo not drawn) | 1 | · | · | 50µM* | 7.1µM* | · | 19µM* | ·
Cc1nc2cnc(Oc3ccccc3)nc2n(CCc2ccccc2)c1=O | 0 | · | · | 18% | 12%[12.7 µM] | · | · | ·
Cc1cccc(Cn2cc(S(=O)(=O)c3ccc(Cl)cc3)c(=O)c3cc4c(cc32)OCO4)c1 | · | -19% | -1% | · | -4%[59 µM] | -3% | · | ·
CCc1c(C)sc(NC(=O)C2CCCCC2C(=O)O)c1C(N)=O (stereo not drawn) | 0 | ? | ? | 4.5µM* | ? | -13% | 11µM* | ·
CCOC(=O)CCCCN(Cc1ccccc1F)S(=O)(=O)c1ccc(F)c(C(=O)Nc2cc(Cl)cc(Cl)c2)c1 | · | -14% | 1% | · | 33%[59 µM] | -23% | · | ·
CC(=O)c1ccc(OC(=O)CCc2nc3ccccc3s2)cc1 | -2 | ? | 16µM* | 16µM* | 32µM* | -16% | 33µM* | ?
CCN(CC)CCOCCOC(=O)C1(c2ccccc2)CCCC1 | 1 | 0% | -5% | 50µM*! | 30µM*! | -8% | ? | i
S=C(NCc1ccccc1)NNc1nc2ccccc2[nH]1 | -9 | ? | 28µM* | 4µM* | 2.8µM* | ? | 7.4µM* | 6.2µM*
N#C/C(=C/c1ccc(Sc2nc3ccccc3[nH]2)o1)c1cccc(Br)c1 | 3 | ? | ? | 19% | ? | ? | · | ·
OCCn1c(CSc2nnc(-c3ccco3)n2-c2ccccc2)nc2ccc(Cl)cc21 | 5 | 3% | -9% | 4µM* | ? | -6% | 12µM* | i
CCOC(=O)c1ccc(NC(=S)N2CCN(CCN=CC3=C(O)CC(C)(C)CC3=O)CC2)cc1 | -2 | -24% | ? | 11µM* | · | -5% | 18% | ?
Nc1nc2c(s1)CCc1c-2cnn1-c1ccccc1 | 3 | ? | ? | 2.5µM* | ? | ? | 7.4µM* | ·
N#C/C(=C/c1ccc(N2CCCCC2)o1)c1cccc(F)c1 | -29 | ? | 13µM* | 2.8µM* | 2.5µM* | ? | 21µM* | 19µM*
O=C(CSc1ccc(-c2ccccn2)nn1)N1CCCCC1 | -1 | -3% | -8% | -19% | 4% | -6% | · | ·
SMILES | Coupling enz | Tau fibril FP | Tau ThT inhib | Sfp PPTase inh | G9a inh | Tau fluor counter | Sfp inh conf | Sfp PPTase gel
COc1ccc(NC2CC(=O)N(c3cc([N+](=O)[O-])ccc3C)C2=O)cc1 (stereo not drawn) | 0 | 2% | ? | -1% | · | -19% | · | ·
CC1CCN(c2csc3ccc(F)cc3c2=O)CC1 | · | 14% | ? | · | -3%[59 µM] | -10% | · | ·
CC1CCCN(C(=O)c2nn(C)c3c2CSc2ccccc2-3)C1 (stereo not drawn) | -2 | · | · | 45µM* | · | · | 53µM* | ·
CCn1c(N)nc2c1c(=O)n(C)c(=O)n2C | 2 | -4% | -5% | 13% | -24% | 4% | · | ·
Cn1nnnc1SCC(=O)Nc1nc2c(s1)CCCC2 | -1 | -5% | -4% | 12% | -4%[12.7 µM] | -6% | · | ·
Cn1c(=O)c(-c2cccc(Cl)c2)nc2cncnc21 | -1 | · | · | -7% | 8%[12.7 µM] | · | · | ·
Clc1ccc(C[n+]2csc3ccccc32)cc1 | -1 | ? | 22µM* | 4µM* | ? | -12% | 8.3µM* | 2.1µM*
COc1ccccc1CNc1ncncc1-c1ccc(N(C)C)cc1 | 3 | 1% | -21% | -6% | · | -26% | · | ·
Cc1nc(-c2cc(-c3nc(-c4ccc(C(C)(C)C)cc4)no3)no2)cs1 | -3 | -15% | ? | 40µM* | 121% | -20% | 15µM* | i
Cc1ccc(/C(C#N)=C\c2ccc(N3CCOCC3)o2)cc1 | -25 | ? | 10µM* | 1.4µM* | 2.5µM* | ? | 13µM* | i
CN(C)CCCNc1ccc(S(N)(=O)=O)cc1[N+](=O)[O-] | -1 | -2% | 4% | 23% | 3%[59 µM] | 13% | · | ·
O=C(COC(=O)c1ccc(OC(F)(F)F)cc1)NCCN1C(=O)CSC1=O | · | · | · | · | 12%[12.7 µM] | · | · | ·
COc1ccc(C(=O)C2CCCN(C(=O)CCc3scnc3C)C2)c(C)c1 (stereo not drawn) | -29 | -49% | 28µM* | 13µM* | · | -30% | 6% | ·
COc1ccccc1CNC(=O)CCC1N=C2c3ccccc3N=C(SCC(=O)NCC3CCCO3)N2C1=O (stereo not drawn) | -4 | · | · | 3% | · | · | · | ·
O=c1cc(-c2ccccc2)oc2ccccc12 | · | · | · | · | -1%[12.7 µM] | · | · | ·
O=C(NCc1ccco1)c1cc2c(s1)CCCCC2 | 0 | ? | ? | 3.5µM* | -5%[59 µM] | -28% | ? | ·
CSCC[C@H](N)C(=O)NCC1CCC(C(=O)Nc2ccc3c(c2)OCO3)CC1 (stereo partly drawn) | 0 | · | · | 14% | -5%[12.7 µM] | · | · | ·
